ssDAF12 agonist: activates DAF-12 receptor from parasite S. stercoralis; HEK293 ssDAF-12/GRIP1 lit1-tk-luc reporter, luminescence; % of 3 µM dafachronic acid response; activation, % at 6.8 µM; actives 1% (n = 370,000);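 active = activation above the mean over all tested compounds plus 3 SD, cut at about 0.9% in these data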
SMARCA2 act: SMARCA2 function activation, primary screen; MG213 cells, MMTV-luciferase reporter, dexamethasone, overnight; actives 1% (n = 370,000); activation, % at 9.1 µM; AID 652017; in the data active = activation above about 7.8%
hgDAF-12 ag: agonists of H. glycines DAF-12 nuclear receptor | HEK293 GAL4-hgDAF12 UAS-luciferase reporter, agonist luminescence; normalized to butyrate control | activation, % at 6.8 µM | actives 1.8% (n = 370,000);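 active = activation above a cutoff set at the mean of all screened compounds plus 3 SD, cut at about 10% in these data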
hcDAF12 agonist: activators of H. contortus DAF-12 nuclear receptor; HEK293 hcDAF-12 lit1-tk-luc reporter, luminescence; 0% DMSO, 100% Δ7-dafachronic acid; actives 1.4% (n = 370,000); activation, % at 6.8 µM;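 active = activation above the mean of all tested compounds plus 3 SD, cut at about 5.5% in these data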
DAX1 inh-1: inhibitors of human orphan nuclear receptor DAX1 (NR0B1); P51843; HEK293 Gal4-DAX1 luciferase reporter, luminescence; inhibition, % at 6.75 µM; actives 0.99% (n = 340,000); AID 504766;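 active = inhibition above the mean over all tested compounds plus 3 SD, cut at about 4.2% in these data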;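 note: inhibition shows as a rise in luminescence from relieved DAX1 repression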
Target sequence (P51843 207-470 limits assumed): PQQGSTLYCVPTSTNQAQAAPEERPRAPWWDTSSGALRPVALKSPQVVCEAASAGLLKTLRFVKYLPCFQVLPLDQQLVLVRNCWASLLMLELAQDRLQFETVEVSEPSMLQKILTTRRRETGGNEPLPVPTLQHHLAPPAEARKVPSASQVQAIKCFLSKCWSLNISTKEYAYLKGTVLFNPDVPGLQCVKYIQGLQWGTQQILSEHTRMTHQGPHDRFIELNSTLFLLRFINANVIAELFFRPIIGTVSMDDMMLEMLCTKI
DAX1 inh-2: blocks DAX1 repression of SF-1 activated StAR promoter | actives 1.1% (n = 370,000) | HEK293T StAR-luciferase reporter, SF-1/DAX-1 repression relief | inhibition, % at 6.8 µM;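 active = inhibition above the mean over all tested compounds plus 3 SD, cut at about 3.6% in these data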;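 note: higher inhibition means more luminescence from relief of DAX-1 repression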
DAX1 inh confirm: NR0B1 (human) inhibition, confirmation; HEK293T StAR-promoter luciferase reporter, SF-1/DAX-1 repression; inhibition, % at 6.8 µM; shares compounds with DAX1 inh-2; actives 87% (n = 2,400);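 active = inhibition above the average of every tested compound plus 3 SD, cut at about 3.8% in these data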;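 note: active compounds raise luminescence by relieving repression of the StAR reporter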
SF1 AF2mut Luc: nonselective inhibitor or artifact in SF-1 mutant DAX1 counter-screen; HEK293 StAR-luciferase, SF-1 AF2 mutant, luminescence; actives 78% (n = 2,400); inhibition, % at 6.8 µM; shares compounds with DAX1 inh-2;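 active = inhibition above the mean of all tested compounds plus 3 SD, cut at about 3% in these data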
SMARCA2 conf: SMARCA2 activation, confirmation screen; activation, % at 9.1 µM; shares compounds with SMARCA2 act; MG213 cells, MMTV-luciferase with dexamethasone, luminescence, overnight; MG213 cells expressing E1A, Rb sequestered; DMSO wells 0%, reference activator 100%; actives 30% (n = 3,500);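 active = activation above its plate's cutoff, the mean activation of tested wells plus 3 SD, cut at about 7.9% in these data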
VP16 Luc act: GAL4-VP16 reporter activation counter-screen; shares compounds with SMARCA2 act; HEK293 GAL4-VP16 pG5luc reporter, luciferase luminescence; scaled: DMSO wells 0%, SAHA wells 100%; activation, % at 9.1 µM; actives 41% (n = 3,500); AID 686939;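 active = activation above the solvent-only control well mean plus 3 SD, averaged across control plates, cut at about 5.2% in these data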
LXRb hcDAF ctr: counter-screen for hcDAF-12 agonists: agonists of human LXR-beta; shares compounds with hcDAF12 agonist; HEK293 Gal4-LXR tk-luc reporter, luminescence, 24 h; normalized: DMSO 0%, positive control 100%; activation, % at 6.8 µM; 3,400 tested, under 10 active;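 active = mean percent activation of the reporter above a cutoff set as the average over tested compounds plus their standard deviation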
Target sequence (P55055 whole entry, looked up, the tested form may be a part): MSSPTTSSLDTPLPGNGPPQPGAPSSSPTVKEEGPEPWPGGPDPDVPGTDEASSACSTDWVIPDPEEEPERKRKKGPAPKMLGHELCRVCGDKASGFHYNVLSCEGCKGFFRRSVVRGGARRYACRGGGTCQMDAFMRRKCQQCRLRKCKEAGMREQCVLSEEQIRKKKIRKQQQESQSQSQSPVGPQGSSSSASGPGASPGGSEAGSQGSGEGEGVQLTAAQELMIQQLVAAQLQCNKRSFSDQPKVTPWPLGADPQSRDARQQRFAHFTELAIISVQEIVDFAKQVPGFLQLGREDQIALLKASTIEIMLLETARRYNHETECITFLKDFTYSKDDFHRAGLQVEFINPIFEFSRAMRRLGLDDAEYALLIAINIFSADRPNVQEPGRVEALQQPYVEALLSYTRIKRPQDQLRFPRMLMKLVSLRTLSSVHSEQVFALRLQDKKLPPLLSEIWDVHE
hcDAF12 conf: hcDAF-12 agonism, confirmation assay. AID 743032. activation, % at 6.8 µM. actives 61% (n = 3,400). shares compounds with hcDAF12 agonist. HEK293 hcDAF-12 lit1-tk-luc reporter, luminescence; % of Δ7-dafachronic acid response;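 active = mean activation across triplicate tests above the threshold derived from the earlier primary screen, cut at about 5.5% in these data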
Each line names hits and unclear results; the compound was inactive in the other large screens (follow-up assays come after a bar, where shown). In the library only some 4.8% were active in any assay of this set; here they are far more common.

Cc1ccc(C(=O)c2sc3nsc(C)c3c2N)cc1	ssDAF12 agonist 1.1, hgDAF-12 ag 13, hcDAF12 agonist 7.2, DAX1 inh-2 5.0 | DAX1 inh confirm 14 | SF1 AF2mut Luc 5.4 | LXRb hcDAF ctr inactive | hcDAF12 conf 8.7
COc1ccc(C(=O)CCC(=O)NCCc2c[nH]c3ccccc23)cc1OC	none
O=C(/C=C/c1ccccc1Cl)Nc1ccc(Cl)cn1	none
Cc1ccc(/C=N/Nc2cccc(C(=O)O)c2)s1	ssDAF12 agonist 2.5, hgDAF-12 ag 26.6, hcDAF12 agonist 11.8, DAX1 inh-2 8.3 | DAX1 inh confirm 17.0 | SF1 AF2mut Luc 8.5 | LXRb hcDAF ctr inactive | hcDAF12 conf 13.8
O=C(Nc1cccc([N+](=O)[O-])c1)c1ccc(-c2ccccc2)cc1	none
CCc1ccc(NC(=O)c2noc3c2CCC3)cc1	ssDAF12 agonist 1.4, hgDAF-12 ag 12, hcDAF12 agonist 9.3, DAX1 inh-2 5.7 | DAX1 inh confirm 21 | SF1 AF2mut Luc 7.9 | LXRb hcDAF ctr inactive | hcDAF12 conf 14
C(=Cc1nc2ccccc2o1)c1ccc2c(c1)OCO2	hgDAF-12 ag 14, hcDAF12 agonist 8.1, DAX1 inh-2 13 | DAX1 inh confirm 6.3 | SF1 AF2mut Luc inactive | LXRb hcDAF ctr inactive | hcDAF12 conf 8.9
COc1ccc(NC(=O)c2[nH]c(C)c(C(C)=O)c2C)cc1	ssDAF12 agonist 1.7, hgDAF-12 ag 11, hcDAF12 agonist 11, DAX1 inh-2 4.7 | DAX1 inh confirm 6.5 | SF1 AF2mut Luc 6.8 | LXRb hcDAF ctr inactive | hcDAF12 conf 10
Cc1cccc(NC(=O)CNC(=O)c2cccc(-n3cccc3)c2)c1C	none
CC(=O)Nc1ccc(C(=O)OC2CCOC2=O)cc1 (stereo unspecified)	none
Cc1c(NC(=O)c2ccc(-c3ccccc3)cc2)cccc1C(=O)O	hgDAF-12 ag 27, hcDAF12 agonist 11, DAX1 inh-2 6.6 | DAX1 inh confirm 15 | SF1 AF2mut Luc 7.7 | LXRb hcDAF ctr inactive | hcDAF12 conf 13
Clc1ccccc1CNc1ncnc2nc[nH]c12	none
Cc1cc(C(=O)NC2CCC(C)CC2)c(C)o1 (stereo unspecified)	hcDAF12 agonist 12.6, DAX1 inh-2 7.5 | DAX1 inh confirm 13.5 | SF1 AF2mut Luc 6.7 | LXRb hcDAF ctr inactive | hcDAF12 conf 7.7
Cc1ccc(-c2cc3nc(C)cc(C)n3n2)cc1	ssDAF12 agonist 5.6, hgDAF-12 ag 21, hcDAF12 agonist 17, DAX1 inh-2 4.5 | DAX1 inh confirm 11 | SF1 AF2mut Luc 6.2 | LXRb hcDAF ctr inactive | hcDAF12 conf 18
Cc1ccc(OCn2c(=O)sc3ccccc32)cc1	none (no result: ssDAF12 agonist, SMARCA2 act, hgDAF-12 ag, hcDAF12 agonist, DAX1 inh-2)
COc1ccc(N(CCCN2C(=O)c3cccc4cccc(c34)C2=O)C(=O)c2cccnc2)cc1	none
COC(=O)C(Cc1ccccc1)NC(=O)CNC(=O)c1ccc(Br)o1 (stereo unspecified)	none
O=C1c2ccccc2S(=O)(=O)N1CC1CC(c2ccccc2Cl)=NO1 (stereo unspecified)	hgDAF-12 ag 15.4, hcDAF12 agonist 8.7, DAX1 inh-2 5.5 | DAX1 inh confirm 11.0 | SF1 AF2mut Luc 8.1 | LXRb hcDAF ctr inactive | hcDAF12 conf 13.2
COc1ccc(C(=O)NN2C(=S)N(c3ccc(OC)cc3)C(=O)C2CC(N)=O)cc1 (stereo unspecified)	none
Cc1nn(CC(=O)NCCc2ccc(Cl)cc2Cl)c(C)c1[N+](=O)[O-]	none
Clc1ccc(-c2nc3n(n2)Cc2ccccc2-3)cc1	ssDAF12 agonist 3.5, hgDAF-12 ag 17, hcDAF12 agonist 17, DAX1 inh-2 5.1 | DAX1 inh confirm 13 | SF1 AF2mut Luc 5.5 | LXRb hcDAF ctr inactive | hcDAF12 conf 24
COc1ccccc1NC(CC(=O)c1ccccc1)C(=O)OCC(=O)c1ccc(F)cc1 (stereo unspecified)	ssDAF12 agonist 2.7, SMARCA2 act 10.0, hgDAF-12 ag 18, hcDAF12 agonist 18, DAX1 inh-2 6.2 | DAX1 inh confirm 15 | SF1 AF2mut Luc 6.6 | SMARCA2 conf 8.6 | VP16 Luc act 15 | LXRb hcDAF ctr inactive | hcDAF12 conf 19
CCCc1nc2ccc(C)cn2c1Cc1ccccc1	ssDAF12 agonist 1.3, hcDAF12 agonist 7.2, DAX1 inh-2 4.6 (no result: DAX1 inh-1) | DAX1 inh confirm inactive | SF1 AF2mut Luc 3.8 | LXRb hcDAF ctr inactive | hcDAF12 conf 7.3
NC(=O)c1c(NC(=O)c2cc3ccccc3o2)sc2c1CCC2	ssDAF12 agonist 1.9, hgDAF-12 ag 13, hcDAF12 agonist 9.9, DAX1 inh-2 4.8 | DAX1 inh confirm 14 | SF1 AF2mut Luc 7.6 | LXRb hcDAF ctr inactive | hcDAF12 conf 15
Cc1c(C(=O)NC2=NCCS2)oc2ccccc12	ssDAF12 agonist 2.7, hgDAF-12 ag 14, hcDAF12 agonist 19, DAX1 inh-2 5.3 | DAX1 inh confirm 14 | SF1 AF2mut Luc 7.2 | LXRb hcDAF ctr inactive | hcDAF12 conf 21
O=C(O)c1nc2ccccc2nc1C(=O)O	none
NS(=O)(=O)c1ccc(CNC(=O)/C=C/c2ccco2)cc1	none
Cc1cccc(N/C=C/C(=O)c2cccs2)c1C	ssDAF12 agonist 2.9, hgDAF-12 ag 13, hcDAF12 agonist 15, DAX1 inh-2 6.3 | DAX1 inh confirm 14 | SF1 AF2mut Luc 7.3 | LXRb hcDAF ctr inactive | hcDAF12 conf 21
CS(=O)(=O)c1ccc(C(=O)Nc2ccccc2Cl)cc1	none

Compound activity: PubChem BioAssay, The Scripps Research Institute Molecular Screening Center
